CF NFkB block – cystic fibrosis NF-kB activation inhibition | KKLEB NF-kB-GFP reporter, PAF-induced, GFP fluorescence overnight | inhibition, % at 5 µM | 360,000 tested, 0.86% active | AID 588850;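 active means at least 50% inhibition at 5 µM, scaled per plate between neutral and stimulator controls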;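 further: PAF is a Pseudomonas aeruginosa culture filtrate used as stimulus; plate controls were PAF-stimulated DMSO wells for no effect and unstimulated DMSO wells for full effect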
hiPSC survival – hiPSC single-cell survival enhancement | AID 602274 | 360,000 tested, 0.044% active | survival enhancement, % at 20 µM | ATPlite luminescence; 100% = ROCK inhibitor wells, 0% = DMSO; in the data active means survival enhancement above about 18%;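 further: cells exposed to compounds for 16 hours before the ATP read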
HIF-2a block – inhibitors of HIF-2a. 786-0 RCC cells HIF-2a reporter, luciferase luminescence, overnight. inhibition, % at 18.8 µM. 360,000 tested, 0.72% active;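 active means inhibition of the luminescence signal of 40% or more relative to plate controls, in a single-dose primary screen at 18.75 µM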
KKLEB tox – CF airway cell cytotoxicity counter-screen | KKLEB CF airway cells viability, ATPlite luminescence, overnight; hits give low values; cells stimulated with P. aeruginosa culture filtrate | activity change (cytotoxicity), % at 5 µM | 360,000 tested, 0.36% active | AID 602141;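 active means corrected activity change at or below -50% at 5 µM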
LGR2 inh – inhibitors of bursicon-induced Drosophila LGR2 receptor cAMP signaling; inhibition, % at 9.99 µM; 380,000 tested, 0.35% active; HEK293 LGR2, CRE-luciferase, bursicon-stimulated, 4 h;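 active means drop in luminescence signal, shown as inhibition above about 50% in the replicate tests, limit read from the data, passing the limit was not always enough; inconclusive means probably only some replicates passing the limit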;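 further: agonist challenge used bursicon conditioned medium at about half maximal strength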
TWEAK Fn14 block – inhibitors of TWEAK-Fn14 interaction signaling; TWEAK-stimulated Fn14 reporter cells, luciferase luminescence, 8 h; inhibition, % at 10 µM; 360,000 tested, 2% active; AID 1159606; in the data active means inhibition above about 50%
* marks the source's active call; other numbers are inactive results; ! = not active in a repeat. The list is not random: actives were taken first. Their share in the collection is about 2.3%.

Results for O=C(CN1CCOCC1)NCC[C@H]1CC[C@@H](NC(=O)Nc2ccccc2)[C@@H](CO)O1 ?
LGR2 inh: 3

How did CCC(=O)NC1=C(Cl)C(=O)C(NC(=O)CC)=C(Cl)C1=O do in these assays?
CF NFkB block: 37; hiPSC survival: -1; HIF-2a block: 96*; KKLEB tox: -2; LGR2 inh: 9; TWEAK Fn14 block: 11

How did CC(NC(=O)Cn1ncc(Cl)c(Cl)c1=O)C12CC3CC(CC(C3)C1)C2 (configuration not stated) do in these assays?
CF NFkB block: 84*; hiPSC survival: -2; HIF-2a block: 91*; KKLEB tox: -78*; TWEAK Fn14 block: 103*

Results for CC(=O)Nc1nc(C)c(-c2csc(Nc3ccccn3)n2)s1 ?
CF NFkB block: 56*!; hiPSC survival: 0; HIF-2a block: -210; KKLEB tox: -21; LGR2 inh: -40; TWEAK Fn14 block: 4

Results for Cc1noc(C)c1S(=O)(=O)N(C)C[C@@H]1Oc2c(NC(=O)C3CC3)cccc2C(=O)N([C@@H](C)CO)C[C@@H]1C ?
LGR2 inh: 5

What do the screens show for `CCCSc1ncc(Cl)c(C(=O)Nc2ccc(S(=O)(=O)Nc3ncccn3)cc2)n1`?
CF NFkB block: -47; hiPSC survival: 0; HIF-2a block: 12; KKLEB tox: -12; LGR2 inh: 2; TWEAK Fn14 block: 58*

Results for O=C(Nc1nc2cc3c(cc2s1)OCCO3)c1ccco1 ?
CF NFkB block: -1; hiPSC survival: -1; HIF-2a block: 71*; KKLEB tox: -37; LGR2 inh: 98*; TWEAK Fn14 block: 100*

How did Cc1csc(NC(=O)CSc2nc3[nH]c(=O)cc(O)c3s2)n1 do in these assays?
CF NFkB block: 71*; hiPSC survival: -2; HIF-2a block: 30; KKLEB tox: -19; LGR2 inh: 7; TWEAK Fn14 block: 19

How did C[C@@H]1CN([C@H](C)CO)C(=O)c2cccc(NS(=O)(=O)c3ccc(F)cc3)c2O[C@H]1CN(C)S(=O)(=O)c1cn(C)cn1 do in these assays?
LGR2 inh: 4

What do the screens show for `S=c1[nH]nc(-c2cc(-c3ccccc3)n[nH]2)n1/N=C/C(Br)=C/c1ccccc1`?
CF NFkB block: 104*; hiPSC survival: 0; HIF-2a block: 26; KKLEB tox: -77*; LGR2 inh: 1; TWEAK Fn14 block: 75*

What do the screens show for `O=C(Nc1ccccc1)c1nnsc1S(=O)c1ccc(Cl)cc1` (configuration not stated)?
CF NFkB block: 56*; hiPSC survival: -4; HIF-2a block: 35; KKLEB tox: -25; TWEAK Fn14 block: 3

How did Cc1cccc(N(C)S(=O)(=O)c2ccc3c(c2)C(C)(C)C(=O)N3C)c1 do in these assays?
CF NFkB block: 8; hiPSC survival: 3; HIF-2a block: 2; KKLEB tox: 4; LGR2 inh: -4; TWEAK Fn14 block: 88*

Results for CCC(=O)Nc1ccc2c(c1)OC[C@@H](C)N(C(=O)C1CCC1)C[C@H](C)[C@@H](OC)CN(C)C2=O ?
LGR2 inh: 17

How did O=C(C[C@@H]1C=C[C@@H](NC(=O)C2CC2)[C@H](CO)O1)NCc1ccncc1 do in these assays?
LGR2 inh: -5

What do the screens show for `CN(C)CCCNC(=O)C[C@H]1CC[C@H](NS(=O)(=O)c2ccc(F)cc2)[C@@H](CO)O1`?
LGR2 inh: -9

How did CC(C)c1ccc(-n2cccc2/C=C2/C(=N)N3C=CSC3=NC2=O)cc1 do in these assays?
CF NFkB block: -9; hiPSC survival: 2; HIF-2a block: 19; KKLEB tox: -5; LGR2 inh: 53*; TWEAK Fn14 block: 55*

Results for Cc1ccc(S(=O)(=O)N[C@@H]2CC[C@@H](CC(=O)NCCCN(C)C)O[C@H]2CO)cc1 ?
LGR2 inh: 6

Results for Cc1cc(/C=C2\SC(=S)N(C)C2=O)c(C)n1-c1ccccc1O ?
CF NFkB block: 9; hiPSC survival: -1; HIF-2a block: -272; KKLEB tox: -8; LGR2 inh: -32; TWEAK Fn14 block: 96*

How did Cc1cccc(NC(=O)N2CCCc3ccccc32)c1C do in these assays?
CF NFkB block: -17; hiPSC survival: 2; HIF-2a block: -13; KKLEB tox: 9; LGR2 inh: 14; TWEAK Fn14 block: 51*

What do the screens show for `CCCC(=O)Nc1nc(C)c(-c2csc(Nc3ccc(Cl)cc3)n2)s1`?
CF NFkB block: 34; hiPSC survival: 2; HIF-2a block: 3; KKLEB tox: -4; LGR2 inh: -5; TWEAK Fn14 block: -10

Results for COc1ccc(C(=O)Nc2nc3ccccc3c(=O)[nH]2)cc1 ?
CF NFkB block: -32; hiPSC survival: -3; HIF-2a block: -129; KKLEB tox: 26; LGR2 inh: inconclusive; TWEAK Fn14 block: 53*

What do the screens show for `COc1cccc(C(=O)Nc2ccc3c(c2)OC[C@@H](C)N(C(=O)C2CC2)C[C@@H](C)[C@H](OC)CN(C)C3=O)c1`?
LGR2 inh: 5

How did Cc1ccccc1NC1=C/C(=N\S(=O)(=O)c2ccc(C(=O)O)cc2)c2ccccc2C1=O do in these assays?
CF NFkB block: 100*; hiPSC survival: -1; HIF-2a block: 56*; KKLEB tox: -56*; LGR2 inh: -5; TWEAK Fn14 block: 93*

Results for Cc1noc(C)c1NC(=O)N(C)C[C@H]1Oc2ccc(N(C)C)cc2CC(=O)N([C@H](C)CO)C[C@@H]1C ?
LGR2 inh: 9

How did O=C(NC(=S)Nc1ccc(S(=O)(=O)NC2CCCCC2)cc1)c1cccs1 do in these assays?
CF NFkB block: 12; hiPSC survival: -1; HIF-2a block: 16; KKLEB tox: 9; LGR2 inh: 3; TWEAK Fn14 block: 53*

What do the screens show for `Cc1ccc(NC(=O)CSc2nnc3ccccn23)c(Cl)c1`?
CF NFkB block: -4; hiPSC survival: 1; HIF-2a block: -168; KKLEB tox: -2; LGR2 inh: -19; TWEAK Fn14 block: -9

How did O=C(NC1CCCC1)[C@H]1[C@H](CO)[C@H]2Cn3c(cccc3=O)[C@H]2N1CC1CCOCC1 do in these assays?
LGR2 inh: 10

How did COc1cccc(-c2cc3onc(-c4ccccc4)c3c(=O)n2C)c1 do in these assays?
CF NFkB block: -7; hiPSC survival: -2; HIF-2a block: -184; KKLEB tox: -23; LGR2 inh: 26; TWEAK Fn14 block: 70*
